# Source: PubChem BioAssay (NCATS)
# “And” between values parts separate entries of the source, which are not always exact repeats. Equal values may be shown once. Inconclusive results are not listed. Where a structure was tested more than once in an assay, its records may differ in their call. The source made the active and inactive calls. Unless noted, calls follow the shape of the full dose curve. Starred links: 1 amine or outer side, 2 acyl side, 3 side chain; linkers in the order of their positions; H or OH if unused. Positions of bridges follow the written chain, without caps; N, C: chain ends. Non-standard residues stand in square brackets, D forms with d. Residues, ends and D or L forms follow the SMILES beside them. Chains are numbered I, II in the order given. ξ: configuration not given here. *: point of attachment. Actinocin(9to1) = Cc1c2oc3c(C)ccc(C(=O)[*:1])c3nc-2c(C(=O)[*:2])c(N)c1=O; Octanoyl(6-Me) = CCC(C)CCCCC(=O)*; ξThr(3R) = C[C@@H](O)C(N)C(=O)O; NMeV = CN[CH](C(=O)O)C(C)C; dDab = NCC[C@@H](N)C(=O)O; Dab = NCC[C@H](N)C(=O)O; Cbz = O=C(OCc1ccccc1)*; Sar = CNCC(=O)O
# Experiments:
# [1] = qHTS drug screen for cell cycle checkpoint inhibitors in PARPi-resistant BRCA-mutant ovarian cancer cell lines. (AID 1963452); conditions: PEO1/OlaR viability, CellTiter-Glo luminescence, 96 h; for Z-AUC: stronger effect = lower value; also: potency is read from the fitted curve at half-maximal effect
# How it was run: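 PEO1, PEO4 and PEO1/OlaR ovarian cancer cells, 600 per well, exposed 96 h at 37C to a dilution series. Viability read by CellTiter-Glo luminescence, normalized to DMSO and empty wells; activity summarized as Z-AUC.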
# [2] = qHTS for identification of novel therapeutic agents for treatment of microphthalmiaassociated transcription factor (MiT) renal cell carcinoma (RCC) (AID 1963991); conditions: CellTiter-Glo, 48 h, stronger effect = lower value
# How it was run: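 Three TFE3-fusion RCC lines (UOK109, UOK124, UOK145), 500 cells/well in complete medium, were treated with MIPE 4.0 compounds for 48 hours at 37 C. Viability was by CellTiter-Glo luminescence, normalized to DMSO (100%) and empty wells (0%); curves fitted over 11 concentrations.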
# [3] = test system: 3D7; test: qHTS profiling for inhibitors of Plasmodium falciparum proliferation (AID 504749; active = well fitted inhibition curve with a large enough effect; also: potency is read from the fitted curve at half-maximal effect; nearly all actives have a fitted effect of over 60% in size); conditions: P. falciparum in erythrocytes, SYBR Green DNA, 72 h; series mostly up to 28.7 µM
# How it was run: (§1)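 Readout was DNA-dye fluorescence from lysed cultures, ex 485/em 535 nm. Parasitized red cells had grown 72 h with compound; data scaled between 0.29 uM artemisinin and DMSO wells and corrected using vehicle-only plates.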
# [4] = test system: 7G8; test: as above; conditions: P. falciparum in erythrocytes, SYBR Green DNA, 72 h; series mostly up to 28.7 µM
# How it was run: as §1
# [5] = test system: AA1029; test: as above; conditions: P. falciparum in erythrocytes, SYBR Green DNA, 72 h; series mostly up to 28.7 µM
# How it was run: as §1
# [6] = test system: AS120; test: as above; conditions: P. falciparum in erythrocytes, SYBR Green DNA, 72 h; series mostly up to 28.7 µM
# How it was run: as §1
# [7] = test system: ATS189; test: as above; conditions: P. falciparum in erythrocytes, SYBR Green DNA, 72 h; series mostly up to 28.7 µM
# How it was run: as §1
# [8] = test system: ATS95; test: as above; conditions: P. falciparum in erythrocytes, SYBR Green DNA, 72 h; series mostly up to 28.7 µM
# How it was run: as §1
# [9] = test system: C2A; test: as above; conditions: P. falciparum in erythrocytes, SYBR Green DNA, 72 h; series mostly up to 28.7 µM
# How it was run: as §1
# [10] = test system: CP191; test: as above; conditions: P. falciparum in erythrocytes, SYBR Green DNA, 72 h; series mostly up to 28.7 µM
# How it was run: as §1
# [11] = test system: CP192; test: as above; conditions: P. falciparum in erythrocytes, SYBR Green DNA, 72 h; series mostly up to 28.7 µM
# How it was run: as §1
# [12] = test system: CP194; test: as above; conditions: P. falciparum in erythrocytes, SYBR Green DNA, 72 h; series mostly up to 28.7 µM
# How it was run: as §1
# [13] = test system: CP201; test: as above; conditions: P. falciparum in erythrocytes, SYBR Green DNA, 72 h; series mostly up to 28.7 µM
# How it was run: as §1
# [14] = test system: CP203; test: as above; conditions: P. falciparum in erythrocytes, SYBR Green DNA, 72 h; series mostly up to 28.7 µM
# How it was run: as §1
# [15] = test system: CP215; test: as above; conditions: P. falciparum in erythrocytes, SYBR Green DNA, 72 h; series mostly up to 28.7 µM
# How it was run: as §1
# [16] = measured here: PEO1 parental Z-AUC
# [17] = TFE3-RCC UOK109 viability, measured here: UOK109 Z-AUC
# [18] = TFE3-RCC viability, measured here: UOK124 Z-AUC
# [19] = TFE3-RCC viability, measured here: UOK145 Z-AUC
compound,measurement,setting,value
O=C(Nc1ccc(Oc2ccnc3[nH]ccc23)c(F)c1)c1cccn(-c2ccc(F)cc2)c1=O,Z-AUC,[1],-0.152 (inactive)
same,Z-AUC,[1]; [16],0.598
same,Z-AUC,[1]; measured here: PEO4 Z-AUC,0.646
same,z-score,[2]; [17],0.0941
same,z-score,[2]; [18],0.0675
same,z-score,[2]; [19],0.349
CCOc1cc2c(c(F)c1OCC)C(=N)N(CC(=O)c1cc(N3CCOCC3)c(OC)c(C(C)(C)C)c1)C2,Z-AUC,[1],-0.189 (inactive)
same,Z-AUC,[1]; [16],0.331
same,Z-AUC,[1]; measured here: PEO4 Z-AUC,0.119
Cc1cnc(Nc2ccc(N3CCN(C)CC3)cc2)nc1Nc1cccc(S(=O)(=O)NC(C)(C)C)c1,Z-AUC,[1],-0.289 (inactive)
same,Z-AUC,[1]; [16],-0.236
same,Z-AUC,[1]; measured here: PEO4 Z-AUC,-0.304
CCOC(=O)C1=C(C)NC(=S)NC1c1cccc(O)c1 (stereo not given),Z-AUC,[1],1.34 (inactive)
same,Z-AUC,[1]; [16],0.343
same,Z-AUC,[1]; measured here: PEO4 Z-AUC,0.61
CC(C)C[C@@H](C=O)NC(=O)[C@H](CC(C)C)NC(=O)[C@H](CC(C)C)NC(=O)OCc1ccccc1 (Cbz-Leu-Leu-Leu-aldehyde),Z-AUC,[1],-0.0586 (inactive)
same,Z-AUC,[1]; [16],-0.937
same,Z-AUC,[1]; measured here: PEO4 Z-AUC,-0.457
COc1cc(CCc2cc(NC(=O)c3ccc(N4C[C@@H](C)N[C@@H](C)C4)cc3)n[nH]2)cc(OC)c1,Z-AUC,[1],-1.36 (inactive)
same,Z-AUC,[1]; [16],-0.945
same,Z-AUC,[1]; measured here: PEO4 Z-AUC,-0.842
CC(C(C)N1CC(=O)NC(=O)C1)N1CC(=O)NC(=O)C1 (stereo not given),Z-AUC,[1],0.386 (inactive)
same,Z-AUC,[1]; [16],0.374
same,Z-AUC,[1]; measured here: PEO4 Z-AUC,0.397
same,z-score,[2]; [17],-0.243
same,z-score,[2]; [18],-1.76
same,z-score,[2]; [19],-0.193
COc1cc2ncnc(Nc3cccc(Br)c3)c2cc1OC,Z-AUC,[1],0.281 (inactive)
same,Z-AUC,[1]; [16],0.586
same,Z-AUC,[1]; measured here: PEO4 Z-AUC,0.428
CN(C)CCN1C(=O)c2cccc3cc(N)cc(c23)C1=O,Z-AUC,[1],-0.488 (inactive)
same,Z-AUC,[1]; [16],-0.749
same,Z-AUC,[1]; measured here: PEO4 Z-AUC,-0.88
CCC(C)CCCCC(=O)N[C@@H](CCN)C(=O)NC(C(=O)N[C@H](CCN)C(=O)N[C@@H]1CCNC(=O)C([C@@H](C)O)NC(=O)[C@@H](CCN)NC(=O)[C@@H](CCN)NC(=O)[C@@H](CC(C)C)NC(=O)[C@H](Cc2ccccc2)NC(=O)[C@H](CCN)NC1=O)[C@@H](C)O (stereo partly drawn) ({Octanoyl(6-Me)}-[Dab][ξThr(3R)][dDab][dDab][Dab]F[dL][dDab][dDab][ξThr(3R)]; lactam 4-C),Z-AUC,[1],1.19 (inactive)
same,Z-AUC,[1]; [16],0.672
same,Z-AUC,[1]; measured here: PEO4 Z-AUC,0.762
same,z-score,[2]; [17],0.782
same,z-score,[2]; [18],0.881
same,z-score,[2]; [19],0.703
"Cc1c2oc3c(C)ccc(C(=O)NC4C(=O)NC(C(C)C)C(=O)N5CCCC5C(=O)N(C)CC(=O)N(C)C(C(C)C)C(=O)OC4C)c3nc-2c(C(=O)NC2C(=O)NC(C(C)C)C(=O)N3CCCC3C(=O)N(C)CC(=O)N(C)C(C(C)C)C(=O)OC2C)c(N)c1=O (stereo not given) (I: TVP[Sar][NMeV] / II: TVP[Sar][NMeV]; ester I:1-I:C, II:1-II:C; linker I:N-II:N via Actinocin(9to1); configuration not given here)",Z-AUC,[1],-0.322 (inactive)
same,Z-AUC,[1]; [16],-0.674
same,Z-AUC,[1]; measured here: PEO4 Z-AUC,-0.27
same,z-score,[2]; [17],-4.2
same,z-score,[2]; [18],-4.25
same,z-score,[2]; [19],-3.66
COc1cccc2c1C(=O)c1c(O)c3c(c(O)c1C2=O)C[C@@](O)(C(=O)CO)C[C@@H]3O[C@H]1C[C@H](N)[C@H](OC2CCCCO2)[C@H](C)O1 (stereo not given in full),Potency,[1],0.245 µM (active)
same,Z-AUC,[1],0.402 (inactive)
same,Z-AUC,[1]; [16],-0.769 and -1.75
same,Z-AUC,[1]; measured here: PEO4 Z-AUC,0.0749 and -1.06
same,Potency,[3],2.24 µM (active)
same,Potency,[4],0.794 µM (active)
same,Potency,[5],3.55 µM (active)
same,Potency,[6],2.51 µM (active)
same,Potency,[7],11.2 µM (active)
same,Potency,[8],3.98 µM (active)
same,Potency,[9],8.91 µM (active)
same,Potency,[10],8.91 µM (active)
same,Potency,[11],8.49 µM (active)
same,Potency,[12],9.53 µM (active)
same,Potency,[13],9.53 µM (active)
same,Potency,[14],4.78 µM (active)
same,Potency,[15],6.75 µM (active)
O=c1ccn([C@@H]2O[C@H](CO)[C@H](O)[C@@H]2F)c(=O)[nH]1,Z-AUC,[1],0.179 (inactive)
same,Z-AUC,[1]; [16],0.56
same,Z-AUC,[1]; measured here: PEO4 Z-AUC,0.262
